Data on 26 molecules can be found in PubChem BioAssay (NCATS).

Holding throughout (test): qHTS profiling for inhibitors of Plasmodium falciparum proliferation (AID 504749); also: nearly all actives have a fitted effect of over 60% in size
Settings in all cases: P. falciparum in erythrocytes, SYBR Green DNA, 72 h; series mostly up to 28.7 µM
Background: In qHTS, concentration-response curves come from the screen itself.

For assay [1], the system named is CP266. The method, boiled down: (§1)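 Three-day growth assay of blood-stage parasites in erythrocytes (0.3% parasitemia, 2.5% hematocrit) at 37 C, 5% CO2, quantified by SYBR Green DNA staining after overnight detergent lysis.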
For assay [2], the system named is CP268. The procedure, abridged: as §1
Assay [3] relates to CP269. The procedure, abridged:
as §1

The subject of assay [4] is CP286. The procedure, abridged:
as §1

Assay [5] deals with CP291. The procedure, abridged: as §1
The subject of assay [6] is CP297. The method, boiled down: as §1
The test system of assay [7] is CP305. The method, boiled down: as §1
Assay [8] deals with CP315. The procedure, abridged:
as §1

Assay [9] deals with CP325. The procedure, abridged: as §1
Assay [10] deals with CP329. The procedure, abridged: as §1

Inconclusive results are not listed. Activity calls are given as the source filed them. Calls follow the shape of the dose curve; as a rule, active = well fitted inhibition curve with a large enough effect; inconclusive = small, poorly fitted or top-dose-only effect; inactive = flat fitted curve, though single readings scatter.
Potency is read from the fitted curve at half-maximal effect.

Regarding `NCc1cccnc1`, the Potency result in assay [1], in [2], in assay [3], in assay [4], in [5] and in assay [6] was “inactive” in each case. Also, the Potency result in assay [7], in [8], in assay [9] and in assay [10] was “inactive” in each case.

On to `CCNc1nc(Cl)nc(NCC)n1`, for which the Potency entry in assay [1], in [2], in assay [3], in [4], in [5] and in [6] was “inactive” throughout. Also, the Potency entry in assay [7], in assay [8], in assay [9] and in assay [10] was “inactive” each time.

`CCC1(CC)C(=O)NC(=O)NC1=O`: the Potency result in [1], in [2], in assay [3], in [4], in assay [5] and in [6] was “inactive” each time. Also, the Potency result in [7], in assay [8], in assay [9] and in [10] was “inactive” throughout.

Regarding `COP(=O)(OC)OC=C(Cl)Cl`, the Potency result in [1], in assay [2], in [3], in [4], in assay [5] and in assay [6] was “inactive” each time. Besides, the Potency result in [7], in assay [8], in assay [9] and in [10] was “inactive” throughout.

As for `CCC(=O)O[C@H]1CC[C@H]2[C@@H]3CCC4=CC(=O)CC[C@]4(C)[C@H]3CC[C@]12C`, the Potency result in assay [1], in [2], in [3], in assay [4], in assay [5] and in assay [6] was “inactive” throughout. The Potency entry in assay [7], in assay [8], in assay [9] and in assay [10] was “inactive” throughout.

On to `CCC1(c2ccccc2)CCC(=O)NC1=O` (centres undefined), for which the Potency entry in [1], in [2], in assay [3], in assay [4], in assay [5] and in assay [6] was “inactive” each time. Further, the Potency entry in assay [7], in assay [8], in assay [9] and in [10] was “inactive” throughout.

`C[C@]12Cc3nonc3C[C@@H]1CC[C@@H]1[C@@H]2CC[C@@]2(C)[C@H]1CC[C@]2(C)O`: the Potency entry in assay [1], in assay [2], in assay [3], in [4], in [5] and in assay [6] was “inactive” in each case. In addition, the Potency result in assay [7], in assay [8], in assay [9] and in [10] was “inactive” each time.

In the case of `CCS(=O)(=O)C(C)(C)S(=O)(=O)CC`, the Potency result in assay [1], in assay [2], in assay [3], in assay [4], in assay [5] and in assay [6] was “inactive” throughout. Further, the Potency entry in assay [7], in assay [8], in assay [9] and in assay [10] was “inactive” each time.

Consider `NC(=O)CN1CCCC1=O`, for which the Potency result in [1], in assay [2], in assay [3], in [4], in assay [5] and in [6] was “inactive” each time. Moreover, the Potency result in assay [7], in [8], in [9] and in assay [10] was “inactive” throughout.

Take `CN(C)C(=S)SSC(=S)N(C)C`: the Potency in assay [1] was 4.78 µM (active); in assay [2], 3.01 µM (active); in assay [3], 2.13 µM (active); in [4], 1.26 µM (active); in [5], 3.01 µM (active); in assay [6], 4.26 µM (active). Also, the Potency in [7] was 2.39 µM (active); in [8] it was 4.78 µM (active); in assay [9], 2.39 µM (active); in [10] it was 3.79 µM (active).

For `OC(c1ccccc1)(c1ccccc1)C1CCNCC1`, the Potency entry in assay [1], in assay [2], in assay [3], in [4], in [5] and in assay [6] was “inactive” each time. In addition, the Potency result in assay [7], in [8], in assay [9] and in [10] was “inactive” each time.

As to `C[N+](C)(C)CCOC(=O)C(O)(c1ccccc1)c1ccccc1`, the Potency entry in [2], in [3], in assay [4], in assay [5], in assay [6] and in [7] was “inactive” each time. Besides, the Potency entry in assay [8], in assay [9] and in assay [10] was “inactive” throughout.

`O=C1NCN(c2ccccc2)C12CCN(CCCOc1ccc(F)cc1)CC2`: the figures for the Potency in assay [4] and in assay [6] were 12.6 µM (active) and 12 µM (active), respectively. Besides, the Potency result in assay [8] and in [10] was “inactive” in each case.

On to `C#C[C@]1(O)CC[C@H]2[C@@H]3CCC4=CC(=O)CCC4=C3C=C[C@@]21CC`, for which the Potency result in assay [8] is “inactive”.

As to `COc1ccc(CN2CCNCC2)c(OC)c1OC`, in assay [4], the Potency result is “inactive”. The Potency in assay [5] is 5.1 µM (active).

For the molecule `Clc1ccc(CO/N=C(\Cn2ccnc2)c2ccc(Cl)cc2Cl)c(Cl)c1`, the Potency in [3] is 13.5 µM (active); in assay [4], 5.62 µM (active); in assay [5] it was 12 µM (active); in assay [6], 4.78 µM (active); in [7], 13.5 µM (active); in assay [9], 13.5 µM (active).

With `C=CCOC(Cn1ccnc1)c1ccc(Cl)cc1Cl` (centres undefined), the Potency in [2] is 15.1 µM (active); in [3], 15.1 µM (active); in [4], 11.2 µM (active); in [5] it was 12 µM (active); in assay [6], 6.75 µM (active); in assay [8], 16.9 µM (active). Besides, in assay [9], the Potency is 15.1 µM (active).

Regarding `CCN(CC)CCOC(=O)C(C)(c1ccccc1)c1ccccc1`, the Potency result in assay [8] was “inactive”.

Take `Nc1ccc(N)cc1`: the Potency entry in assay [1], in assay [4], in assay [8] and in assay [10] was “inactive” each time.

Take `CN1C(=O)CN=C(c2ccccc2)c2cc([N+](=O)[O-])ccc21`: the Potency entry in assay [1], in assay [2], in assay [3], in [4], in assay [5] and in assay [6] was “inactive” throughout. Besides, the Potency result in [7], in [8] and in assay [10] was “inactive” in each case.

For the molecule `O=C(NC(=O)c1c(F)cccc1F)Nc1cc(Cl)c(OC(F)(F)C(F)C(F)(F)F)cc1Cl` (centres undefined), the Potency result in assay [1], in [2], in [3], in [5], in assay [6] and in assay [7] was “inactive” each time. For the same molecule, the Potency result in [8], in [9] and in assay [10] was “inactive” each time.

Consider `N#Cc1nn(-c2c(Cl)cc(C(F)(F)F)cc2Cl)c(N)c1S(=O)C(F)(F)F` (centres undefined), for which the Potency is 6.01 µM (active) in assay [2]; 15.1 µM (active) in assay [3]; 5.01 µM (active) in assay [4]; 6.75 µM (active) in assay [5]; 10.7 µM (active) in [6]; 7.57 µM (active) in assay [7]. In addition, the Potency in assay [10] was 7.57 µM (active).

Regarding `CNC(=O)Oc1cccc2ccccc12`, the Potency entry in assay [1], in assay [2], in [3], in [4], in assay [5] and in [7] was “inactive” throughout. For the same molecule, the Potency result in assay [9] and in [10] was “inactive” throughout.

In the case of `CC(C)[N+](C)(CCC(C(N)=O)(c1ccccc1)c1ccccc1)C(C)C`, the Potency result in assay [1], in [2], in assay [3], in assay [4], in assay [5] and in assay [6] was “inactive” in each case. For the same molecule, the Potency entry in assay [7], in [8], in assay [9] and in assay [10] was “inactive” throughout.

`Oc1ccc2[nH]cc(CCCCN3CC=C(c4ccccc4)CC3)c2c1`: the Potency was 15.1 µM (active) in assay [6] and 16.9 µM (active) in [8].

`CCN(Cc1ccc(Cl)nc1)/C(=C/[N+](=O)[O-])NC`: the Potency result in [1], in assay [2], in assay [3], in [4], in [5] and in assay [6] was “inactive” in each case. Further, the Potency entry in [7], in assay [8], in assay [9] and in assay [10] was “inactive” each time.
